Measured values: PubChem BioAssay (NCI)
Several values for one entry are separate records, joined by “and”; a condition that tells them apart may be missing. Equal entries are not always repeated. The panel holds about 79,000 compounds, 15% with a hit somewhere; the sample as a whole holds those more often. Activity calls are given as the source filed them. No stated cut-off is given here; in the data, active means growth inhibition above about 70%; inactive means the rest.

Experiments:
[1] = NCI Yeast Anticancer Drug Screen. Data for the rad50 strain (AID 155);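 further: 0% = growth of vehicle-only cultures of the same strain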; conditions: S. cerevisiae rad50 strain growth inhibition, hits give high values; at 50.0 µM unless noted
Method in brief: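 Vehicle-treated cultures provide the reference for the growth inhibition reported for compound-exposed, repair-deficient yeast.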

[2] = NCI Yeast Anticancer Drug Screen. Data for the mec2-1 strain (AID 157); conditions: S. cerevisiae mec2-1 strain, hits give high values; at 50.0 µM unless noted
Method in brief: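 mec2-1 yeast strain, carrying an alteration in DNA damage repair or cell cycle control, was exposed to compounds; growth inhibition was measured relative to vehicle-treated controls.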

[3] = NCI Yeast Anticancer Drug Screen. Data for the sgs1 mgt1 strain (AID 161);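 further: 0% = growth of cultures given vehicle only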; conditions: S. cerevisiae sgs1 mgt1 strain, hits give high values; at 50.0 µM unless noted
Method in brief: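 Compounds are added to genetically altered yeast, and growth is compared with cultures given vehicle alone to give percent inhibition.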

[4] = NCI Yeast Anticancer Drug Screen. Data for the cln2 rad14 strain (AID 165);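 further: 0% = growth equal to vehicle treated cultures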; conditions: S. cerevisiae cln2 rad14 strain, hits give high values; at 50.0 µM unless noted
Method in brief: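 Yeast carrying cln2 and rad14 alterations (cell cycle control and DNA damage repair) were exposed to compounds. Growth inhibition was measured against vehicle-treated controls.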

[5] = NCI Yeast Anticancer Drug Screen. Data for the bub3 strain (AID 167); conditions: S. cerevisiae bub3 mutant strain, hits give high values; at 50.0 µM unless noted
Method in brief: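 Mutant yeast screening strain plus compound; vehicle-treated cultures serve as the 0% inhibition reference.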

[6] = NCI Yeast Anticancer Drug Screen. Data for the mlh1 rad18 strain (AID 175); conditions: S. cerevisiae mlh1 rad18 strain growth inhibition, hits give high values; at 50.0 µM unless noted
Method in brief: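 Growth inhibition of the yeast strain was measured after compound exposure and expressed relative to vehicle-treated controls. The strain carries defined defects in DNA damage repair.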

Measured: growth inhibition

Cc1cc(=O)n(-c2ccccc2)c(=O)[nH]1
inactive: [1] 1.2% | [2] 1.95% | [3] 1.5% | [4] 1.2% | [5] -4.25% | [6] -12%

COC(=O)CSc1cc(Cl)c(C)cc1S(=O)(=O)Nc1n[nH]c(N)n1
inactive: [1] -14.2% | [2] -7.5% | [3] -11% | [4] -6.65% | [5] -9.75% | [6] 10.2%

NC(N)=NC(N)=Nc1cc(Cl)c(Cl)cc1Cl
active: [1] 98.2% | [2] 99.5% | [3] 99.3% | [4] 98.8% | [5] 99.2% | [6] 99.3%

COc1cc2c3cc1Oc1cc(ccc1O)C[C@@H]1c4c(cc(OC)c(O)c4Oc4ccc(cc4)C[C@@H]3[N+](C)(C)CC2)CC[N+]1(C)C
inactive: [1] -23.2% | [2] -43.1% | [3] -40.4% | [4] 68.6% | [5] -35.6% | [6] 6.7%

CCN(CC)c1ccc(/C=C(\C)c2nc3ccc(C)cc3[nH]2)cc1
inactive: [1] -5.25% | [2] -10.7% | [3] 8.1% | [4] 1.8% | [5] -9.3% | [6] 3.45%

CC(/C(=N/O)c1ccccc1)N1C(=O)c2ccccc2C1=O (stereo unspecified)
inactive: [1] -31.1% | [2] -12.9% | [3] -4.5% | [4] -27.1% | [5] -3.95% | [6] 5.7%

CCCCCCCCCCCCCOc1ccc(S(=O)(=O)/N=C(\N)NC(N)=NCCCCCCCCCCCC)cc1
inactive: [1] 2.9% | [2] 12.4% | [3] -2.8% | [4] -1.55% | [5] -4.95% | [6] 8.05%

COC(OC)C(C)=O
inactive: [1] -13.1% | [2] -19.8% | [3] -18.9% | [4] -16.9% | [5] -15.5% | [6] 5.35%

Nc1ccccc1SC(CC(=O)c1ccc(-c2ccccc2)cc1)c1ccco1 (stereo unspecified)
inactive: [1] -18.4% | [2] -30.6% | [3] 17% | [4] -9.2% | [5] -7.6% | [6] -31.7%

CN(N)c1nc(N)c(C#N)c(C#N)c1C#N
inactive: [1] -16.8% | [2] -22.5% | [3] -4.9% | [4] 11.7% | [5] -2.65% | [6] 3.9%

Cc1noc(NC(=O)Nc2ccccc2F)c1C#N
inactive: [1] -24.3% | [2] -10.4% | [3] -33.1% | [4] 26.9% | [5] -15.9% | [6] -2.25%

O=C(OC1CCCCCCC1OC(=O)c1ccc([N+](=O)[O-])cc1)c1ccc([N+](=O)[O-])cc1 (stereo unspecified)
inactive: [1] 7.05% | [2] 1.85% | [3] 6.4% | [4] 11.8% | [5] -4.8% | [6] 1.7%

N#CCN1CCc2ccccc2C1
inactive: [1] -8.45% | [2] -7.15% | [3] -6.65% | [4] -33.9% | [5] -11.7% | [6] -6%

CC(=O)Nc1ccc(-c2nnc(SCC(=O)Nc3cccc([N+](=O)[O-])c3)o2)cc1
inactive: [1] -2% | [2] 5.15% | [3] 15.6% | [4] -17.5% | [5] -10.7% | [6] 0.4%

Clc1ccccc1NN(Cc1ccncc1)c1ccccc1Cl
inactive: [1] 55.6% | [2] 23.1% | [3] 23.7% | [4] 26.9% | [5] 34.1% | [6] 53.1%

Cc1cc(C)c2ccc(Cl)nc2n1
inactive: [1] -6.75% | [2] 0.55% | [3] -7.35% | [4] 9.35% | [5] -4.35% | [6] 6.1%

CCOC(=O)C(=O)/C(=C/N1C(=O)CC(=O)NC1=S)C(=O)OCC
inactive: [1] -19.6% | [2] -47.2% | [3] -25% | [4] -13.9% | [5] -34.9% | [6] -10.6%

CC1=CC(=C2C=C(C)C(=O)C(C)=C2)C=C(C)C1=O
inactive: [1] 9.85% | [2] -6.65% | [3] 24.4% | [4] -0.25% | [5] 4.25% | [6] 14.2%

CC1(C)COC(=S)N1
inactive: [1] -3% and -28.6% | [2] 6.85% and -21.8% | [3] 0.5% and -14.8% | [4] 11.4% and -25.3% | [5] 9.55% and -26.9% | [6] 19.1% and -27.2%

O=C1NN(C(=O)c2ccccc2)C(c2ccccc2[N+](=O)[O-])c2c1c1ccccc1n2C(=O)c1ccccc1 (stereo unspecified)
inactive: [1] 28.9% | [2] 5.65% | [3] 5.2% | [4] -23.4% | [5] -4.05% | [6] 14.9%

O=[N+]([O-])c1ccc(/C(=C\c2ccc(-c3ccccc3)o2)S(=O)(=O)c2ccccc2)o1
inactive: [1] 26.2% | [2] -17.5% | [3] -5.1% | [4] 23.6% | [5] -1.2% | [6] 2.25%

Cn1ccnc1C(O)(c1nccn1C)c1nccn1C
inactive: [1] -5.75% | [2] -2.55% | [3] 2.15% | [4] 19.1% | [5] -8.35% | [6] 16.2%

CO/C(=N\N=C\c1ccc(C(F)(F)F)cc1)c1ccncc1
inactive: [1] 54.5% | [2] 18.9% | [3] 35.3% | [4] 22.4% | [5] 30.9% | [6] 15.3%

NC(=S)N/N=C1/CN(c2ccc(Cl)c(Cl)c2)CC(=O)C1c1nc2ccccc2s1 (stereo unspecified)
inactive: [1] 49.1% | [2] 28.6% | [3] 53% | [4] 26.1% | [5] -0.65% | [6] 52.2%

COC(=O)C1CCOC(C)N1C(=O)OC(C)(C)C (stereo unspecified)
inactive: [1] 2.9% | [2] 0.75% | [3] 6.4% | [4] 11% | [5] 13.2% | [6] -34.5%

C=CC[Si](CC=C)(OCC)OCC
inactive: [1] 9.65% | [2] -21.9% | [3] 7.05% | [4] 20.7% | [5] -6.9% | [6] 23.2%

CC1(C)COC1(c1ccccc1)c1cccnc1 (stereo unspecified)
inactive: [1] -45.1% | [2] -11.4% | [3] -14.1% | [4] -39.2% | [5] 8.15% | [6] -16.8%

CCCCc1cc(C(=O)OC/C(C)=N/NC(N)=O)c2ccccc2n1
inactive: [1] -6.7% | [2] 25.8% | [3] 18.9% | [4] -27.6% | [5] 35.8% | [6] 9.45%

OC1COC(c2ccccc2)OC1 (stereo unspecified)
inactive: [1] -7.15% | [2] -2.1% | [3] 4.15% | [4] -5.85% | [5] -1.75% | [6] 24.6%

CCCOc1cc2c(cc1C(C)c1ccc(OC)c(C)c1)OCO2 (stereo unspecified)
inactive: [1] -3.55% | [2] 3.45% | [3] -6% | [4] -87.7% | [5] 4.55% | [6] 4.15%

CC(=O)NNc1nc(C)c(C(/C=C/c2ccc(Cl)cc2)=N/NC(=O)C[N+](C)(C)C)s1
inactive: [1] 15.1% | [2] 7.25% | [3] 9.15% | [4] 21.8% | [5] 21.4% | [6] -0.25%

Cn1c(=O)[nH]c(=O)c2nc(-c3ccccc3)cnc21
inactive: [1] -11.9% | [2] 12.3% | [3] 2.55% | [4] -13.6% | [5] -2.7% | [6] -0.65%

Cc1ccc(S(=O)(=O)CCC#N)cc1
inactive: [1] 0.25% | [2] 8.2% | [3] -5.65% | [4] -9.35% | [5] -8.2% | [6] -11.7%

CCOC(=O)C(C#N)(CC(=O)OC)C(c1cccc2ccccc12)c1cccc2ccccc12 (stereo unspecified)
inactive: [1] 10.9% | [2] -12.7% | [3] 12.7% | [4] 21% | [5] -7.15% | [6] 13.8%

CN(C)C[C@@H]1C2C=CC(C2)[C@@H]1CO (stereo partly specified)
inactive: [1] -6.5% | [2] 4.55% | [3] -0.9% | [4] 4.95% | [5] 2.25% | [6] -10.6%

[N-]=[N+]=Nc1cccc(-c2n[nH]c(Cl)cc2=O)c1
inactive: [1] -19.9% | [2] -11.6% | [3] -38.6% | [4] 3.1% | [5] -10.9% | [6] -34%
